Consider 40 compounds from PubChem BioAssay (Tox21).

Each structure is given as a SMILES string. Records with an inconclusive call do not appear. Activity calls are given as the source filed them. Calls follow the shape of the dose curve; as a rule, active = well fitted activation curve with a large enough effect in the repeat runs; inconclusive = weak or mixed curves; inactive = flat fitted curve, though single readings scatter.
% is scaled to controls: 0 for no effect and ±100 for the full control effect.

A short description of this experiment: Caspase-3/7 induction in HepG2 cells by small molecules, qHTS assay (AID 1346978). Also: nearly all actives have a fitted effect of over 15% in size. Conditions: HepG2 caspase-3/7 activation, Caspase-Glo luminescence, 17 h; series mostly up to 92.4 µM. The text has this: National Center for Advancing Translational Sciences [NCATS] NIH Chemical Genomics Center [NCGC] U.S. Environmental Protection Agency [EPA] National Institutes of Environmental Health Sciences [NIEHS] National Toxicology Program [NTP] Assay overview: Apoptosis is a process of programmed cell death and plays a central role in the development of multicellular organisms. It is a highly regulated process and induces cell death by activating caspases, which are the members of cysteine aspartic acid-specific protease (caspase) family. Caspases involved in apoptosis are classified by their mechanism of action as initiator caspases (caspase-2, -8, -9 and -10) and executioner caspases (caspase-3, -6, and -7). Inhibition of apoptosis results in number of cancers, autoimmune diseases, inflammatory diseases and viral infection. To identify small molecule compounds that induce apoptosis, a homogeneous, luminescent Caspase-Glo 3/7 assay was used. Wild type HepG2 cells were used to screen Tox21 libraries for identifying caspase-3/7 activity inducers.
Assay Protocol Summary: HepG2 cells were dispensed at 2,000 per well in 5uL of culture medium into white solid bottom 1536-well plates (Corning Life Sciences, Corning, NY) using a Multidrop Combi (Thermo Scientific, Waltham, MA) dispenser. The assay plates were incubated at 37 C and 5% CO2 for 5hr, and then 23nL of compounds dissolved in DMSO and positive control were transferred using a Pintool station (Wako, San Diego, CA). The assay plates were incubated at 37C and 5% CO2 for 17hr. For caspase-3/7 activity read, 4uL of Caspase-Glo 3/7 reagent (Promega Corporation, Madison, WI) was added to each well of the assay plates using Flying Reagent Dispenser (FRD, Aurora Discovery, San Diego, CA) and incubated the assay plates at room temperature for 30min. The luminescence signal was quantified using a ViewLux plate reader (Perkin Elmer, Shelton, CT).
(Quantitative high-throughput screening tests each substance at several concentrations.)
Take `CCNC(=O)/C=C/c1cccc(Br)c1`: the outcome was inactive.

As to `CO/N=C(/C(=O)N[C@@H]1C(=O)N2C(C(=O)O)=C(Cn3nnc(C)n3)CS[C@H]12)c1csc(N)n1`, the compound was called inactive.

As to `C=C(C)[C@@H]1CC[C@@H](C)C[C@@H]1O`, the outcome was inactive.

For the compound `CN(C)CCOCCN(C)CCO`, the outcome was inactive.

For the compound `C=C[Si](C)(C)O[Si](C)(C)C=C`, the compound was called inactive.

For `BrC/C=C/CBr`, the caspase activation is -0.853% [at 19 µM] (inactive).

Consider `CCCCCCCCCCCCCCCCI`, for which the caspase activation is 0.99% [at 19 µM] (inactive).

As to `CC(Cl)COP(=O)(OCC(C)Cl)OCC(C)Cl` (stereo not given), the compound was classed as inactive.

Regarding `CC(=O)OC[C@H]1O[C@@H](OC(C)=O)[C@H](OC(C)=O)[C@@H]1OC(C)=O`, the result was inactive.

With `CC(=O)OC(C)c1ccccc1` (stereo not given), the result was inactive.

Consider `CO[Si](CCCCl)(OC)OC`, for which the compound was called inactive.

Consider `Cc1nc2ccccc2c(=O)o1`, for which the outcome was inactive.

For the compound `O=C(O)c1ccc(OCCN2CCCCC2)cc1`, the compound was classed as inactive.

As to `Cc1ncc([N+](=O)[O-])n1CC(O)CCl` (stereo not given), the compound was called inactive.

Turning to `CC(C)CCCCCCOC(=O)C1CCCCC1C(=O)OCCCCCCC(C)C` (stereo not given), the compound was called inactive.

Consider `c1ccccc1`, for which the result was inactive.

Take `CNC(=O)C(c1ccccc1)c1ccccc1`: the call was inactive.

`CCC1Nc2cc(Cl)c(S(N)(=O)=O)cc2S(=O)(=O)N1` (stereo not given): the result was inactive.

For `Cc1ccc(S(=O)(=O)NC(=O)NC2CCCCCCC2)cc1`, the outcome was inactive.

Turning to `CCC(CO)CO`, the compound was called inactive.

In the case of `CCCOCCOCCOCCO`, the compound was classed as inactive.

For `CC(=O)OC(C(=O)c1ccccc1)c1ccccc1` (stereo not given), the result was inactive.

As for `CC(=O)N1CCN(c2ccc(O)cc2)CC1`, the compound was classed as inactive.

Take `SCCSCCS`: the compound was called inactive.

In the case of `OCCCCCCCl`, the compound was called inactive.

For the compound `O=C(/C=C/c1ccccc1)NCCO`, the outcome was inactive.

With `Cc1cccc(Nc2ccncc2S(=O)(=O)NC(=O)NC(C)C)c1`, the result was inactive.

In the case of `Cn1c(=O)c2c(ncn2CC2OCCO2)n(C)c1=O`, the result was inactive.

With `CC(C)C(=O)c1ccccc1`, the compound was classed as inactive.

With `Cc1oc(=O)oc1CN1CCN(c2cc3c(cc2F)c(=O)c(C(=O)O)c2n3C(C)S2)CC1` (stereo not given), the compound was classed as inactive.

On to `C=CCOCC(O)CCl` (stereo not given), for which the compound was called inactive.

For `CCCCC(CC)CNC(=O)CC(C)OC(=O)CCC(=O)O` (stereo not given), the compound was called inactive.

On to `COc1cccc2sc(N)nc12`, for which the call was inactive.

Take `C1=CCC(c2ccccc2)CC1` (stereo not given): the compound was called inactive.

Take `CC(C)CCO`: the result was inactive.

For the compound `CCC(O)C(C)(C)C` (stereo not given), the outcome was inactive.

Regarding `CC(C)C(=O)Nc1cccc(C(F)(F)F)c1`, the result was inactive.

Take `CCCO`: the result was inactive.

As for `Nc1ccnc(=O)[nH]1`, the result was inactive.

Regarding `CC(C)(C)c1ccc(C=O)cc1`, the compound was called inactive.
